Screening results deposited in PubChem BioAssay by National Center for Advancing Translational Sciences (NCATS).
In the library only some 11% were active in any assay of this set; here they are far more common.
HTT ATP protect = protects HTT-Q103 PC12 cells, measured by ATP. PC12 HTT-Q103 induced, cytoprotection, ATP luminescence, 40 h. Potency, µM (highest dose often 56.4 µM), for inactives: cytoprotection (ATP increase), actives largely listed as activators. actives 0.14% (n = 230,000). AID 1471; further: potency means the concentration at half of the fitted maximal effect; % of control where 0% means no effect; nearly all actives have a fitted effect of over 45% in size
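Quantitative HTS on tebufenozide-induced (100 nM) PC12 cells expressing HTTQ103 exon 1–GFP; compounds tested as a concentration series; survival measured via cellular ATP.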
HTT aggregate = mutant huntingtin aggregation inhibition; actives 1.1% (n = 220,000); PC12 HttQ103-GFP aggregates, Acumen cytometry, 40 h; Potency, µM (series often up to 46.1 µM), inactives show top-dose activity change, negative = inhibition, most hits filed as inhibitors; AID 1688; further: potency means the concentration at half of the fitted maximal effect; on the % scale 0 is the no-effect control and ±100 the full control effect; nearly all actives have a fitted effect of over 60% in size
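Aggregate formation scored by laser-scanning cytometer (488 excitation, 500–530 emission) in lysed PC12 cells expressing Q103-GFP after 100 nM tebufenozide induction; library tested in dose series, with ATPLite reagent added in the multiplex.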
ALDH1A1 block = blocks purified human ALDH1A1 activity | P00352 | Purified ALDH1A1, NADH fluorescence, propionaldehyde substrate | Potency, µM (top dose mostly 75.3 µM), without a hit: at the top dose activity, negative = inhibition, actives largely listed as inhibitors | actives 7.3% (n = 220,000); active means well fitted inhibition curve with a large enough effect, not every such curve was filed as active; inconclusive means small, poorly fitted or top-dose-only effect, or another doubt; inactive means no such curve, though single readings can be large or run the other way;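 further: potency means the concentration at half of the fitted maximal effect; plate controls were no enzyme wells and a reference inhibitor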
Target sequence (P00352 whole entry, looked up): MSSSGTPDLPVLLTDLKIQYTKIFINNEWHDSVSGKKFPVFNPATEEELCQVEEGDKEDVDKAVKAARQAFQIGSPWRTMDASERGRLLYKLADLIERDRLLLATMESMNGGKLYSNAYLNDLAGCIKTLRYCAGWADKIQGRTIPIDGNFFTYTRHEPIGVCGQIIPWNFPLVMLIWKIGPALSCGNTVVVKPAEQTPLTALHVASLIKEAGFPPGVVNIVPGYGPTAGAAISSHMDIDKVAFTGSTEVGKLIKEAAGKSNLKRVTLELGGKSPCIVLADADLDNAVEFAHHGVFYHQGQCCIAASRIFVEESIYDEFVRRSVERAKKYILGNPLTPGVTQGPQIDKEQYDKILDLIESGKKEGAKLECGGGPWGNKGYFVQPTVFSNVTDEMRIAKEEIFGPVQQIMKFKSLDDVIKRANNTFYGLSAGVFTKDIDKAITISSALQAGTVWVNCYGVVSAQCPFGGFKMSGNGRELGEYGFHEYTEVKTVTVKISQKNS
HPGD inh = HPGD (human) dehydrogenase inhibition. P15428. purified HPGD, NADH fluorescence kinetic, PGE2 substrate. Potency, µM, without a hit: at the top dose activity change, negative = inhibition, most hits filed as inhibitors. actives 4.3% (n = 150,000). AID 894; active means well fitted inhibition curve with a large enough effect, not every such curve was filed as active; inconclusive means small, poorly fitted or top-dose-only effect, or another doubt; inactive means no such curve, though single readings can be large or run the other way; further: potency means the concentration at half of the fitted maximal effect; on the % scale 0 is the no-effect control and ±100 the full control effect
Target sequence (P15428 whole entry, looked up): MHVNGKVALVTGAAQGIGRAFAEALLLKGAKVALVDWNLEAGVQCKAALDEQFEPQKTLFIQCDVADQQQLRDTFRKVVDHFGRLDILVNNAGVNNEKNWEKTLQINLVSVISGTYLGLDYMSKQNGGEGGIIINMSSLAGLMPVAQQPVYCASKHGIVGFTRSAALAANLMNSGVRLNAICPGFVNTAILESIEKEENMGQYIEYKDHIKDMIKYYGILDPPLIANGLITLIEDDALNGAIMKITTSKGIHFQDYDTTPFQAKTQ
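NADH formation kinetics: reaction with 30 uM PGE2 and 1 mM NAD+ (final), 20 nM enzyme, Tris-HCl pH 8 with Tween 20, after 15 min compound preincubation at room temperature. Fluorescence change, last versus first of five reads.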
CBFb RUNX1 block = CBF-beta/RUNX1 interaction disruption | AlphaScreen CBFb-His/RUNX1-biotin binding, biochemical | 230,000 tested, under 10 active | Potency, µM (series often up to 59.8 µM), without a hit: at the highest dose activity, negative = inhibition, most hits filed as inhibitors | Q01196+Q13951; further: % of control where 0% means no effect
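Bead-based AlphaScreen assay; binding partners His-tagged CBF-beta and biotinylated RUNX1 at 30 nM each. Compound exposure 15 min after a 20-min protein preincubation; bead step 90 min; all steps at room temperature.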
PNC assembly inh = blocks assembly of the perinucleolar compartment; activity change (PNC), negative = inhibition, % at 10 µM; AID 2417; actives 3.1% (n = 140,000); PC3M PTB-GFP, PNC prevalence imaging, 16 h; active compounds read low;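 active means readout at or below -70, meaning at least 70% loss of cells showing the perinucleolar compartment, a nuclear body marking cancer cells; inconclusive means readout between -30 and a set limit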;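 further: plate controls were DMSO wells for no effect and camptothecin positive control wells for full effect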
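PC3M cells stably expressing PTB-GFP, 750–1000 cells/well, treated 16 h at 37 °C with compound (23 nl of library stock), in duplicate. After paraformaldehyde fixation and Hoechst stain, imaged at 20x; PNC prevalence scored by image analysis.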
Starred values were filed as active, the others as inactive; ? = inconclusive; / = not tested or not shown; [ ] = another dose, or the depositor's remark. Unless noted, the call rests on the fitted dose curve; in most records, active means well fitted curve in the direction sought with a large enough effect; inconclusive means small, poorly fitted or top-dose-only effect, or another doubt; inactive means no such curve, though single readings can be large; an effect the other way counts as inactive or inconclusive.

SMILES	HTT ATP protect	HTT aggregate	ALDH1A1 block	HPGD inh	CBFb RUNX1 block	PNC assembly inh
O=C(CSc1nnc(COc2cccc3cccnc23)o1)N1CCN(C(=O)c2ccco2)CC1	17%[10 µM]	3%	-3%	-15%	-4%	-100*
O=C(O)CC(=O)Nc1cc(Cl)ccc1O	3%	0%	1%	1%	2%	8
CC(=O)Nc1nnc(Cc2ccccc2)s1	-4%	8%	1%	-13%	10%	-13
COc1ccc(NC(=O)CC2C(=O)N(C)C(=S)N2CCc2ccc(F)cc2)cc1 (centres undefined)	11%[10 µM]	10%[9.22 µM]	/	/	3%	/
COC(=O)c1cc(OC)c(OC)cc1NC(=O)CCCCCN1C(=O)CCC1=O	5%[10 µM]	-10%	-12%	-18%	1%	1
Cc1ccc(S(=O)(=O)N(C)C)cc1NC(=O)CCc1ccccc1	-32%[10 µM]	-17%[9.22 µM]	4.5µM*	/	-6%	/
CCOCC(O)COc1ccc(NC(=O)CC[S+](C)C)cc1 (centres undefined)	-29%	-97%	/	/	/	/
C/C(=N\O)C(C)(C)Nc1cccc(Br)c1	14%[10 µM]	9%[9.22 µM]	/	/	5%	/
CCCCCCc1ccc(-c2ccc(C#N)cc2)cc1	1%	/	8%	-12%	17%[21.7 µM]	/
Cc1cc(/C=C2/C(=N)N3C(=NC2=O)SN=C3S(C)(=O)=O)c(C)n1-c1ccc(F)cc1	-111%	4%	28µM*	/	?	/
CCSC[C@H](NC(=O)[C@H](C)N)C(=O)N[C@@H](CC(=O)O)C(=O)N[C@H](C(=O)N[C@@H](C)C(=O)N[C@H](C(=O)N[C@@H](CSCC)C(=O)N[C@H](C(=O)N[C@H](C(=O)N[C@@H](Cc1cnc[nH]1)C(=O)N[C@@H](CCCNC(=N)N)C(=O)N[C@@H](CC(C)C)C(=O)N[C@@H](C)C(=O)NCC(=O)N[C@@H](CC(C)C)C(=O)N[C@@H](CC(C)C)C(=O)N[C@@H](CO)C(=O)N[C@@H](CCCNC(=N)N)C(=O)N[C@@H](CO)C(=O)NCC(=O)NCC(=O)N[C@H](C(=O)N[C@H](C(=O)N[C@@H](CCCCN)C(=O)N[C@@H](CC(N)=O)C(=O)N[C@@H](CC(N)=O)C(=O)N[C@@H](Cc1ccccc1)C(=O)N[C@H](C(=O)N1CCC[C@H]1C(=O)N[C@H](C(=O)N[C@@H](CC(N)=O)C(=O)N[C@H](C(=O)NCC(=O)N[C@@H](CO)C(=O)N[C@@H](CCCCN)C(=O)N[C@@H](C)C(=O)N[C@@H](Cc1ccccc1)C(N)=O)C(C)C)[C@@H](C)O)C(C)C)C(C)C)C(C)C)[C@@H](C)O)C(C)C)[C@@H](C)O)[C@@H](C)O	/	/	/	/	7%	/
Cc1cc(=O)oc2cc(OC(=O)c3ccco3)ccc12	20%[10 µM]	6%[9.22 µM]	-1%	/	-4%	/
COc1ccc(N2C(=O)CCC(C(=O)Nc3cccc(C)n3)C2c2ccc(OC)c(OC)c2)cc1 (centres undefined)	-7%	-20%	22µM*	-4%	8%	-14
COc1ccccc1CNc1cc(-c2ccccc2Cl)ncn1	-19%	/	-7%	/	/	/
O=S(=O)(Cc1cc(Oc2ccccc2)nc(-c2ccccc2)n1)c1ccccc1	3%	20%	4%	-15%	-3%	-102*
CC(C)(C)NC[C@@H](O)COc1nsnc1N1CCOCC1	?	/	7%	-12%	21%	/
CC(C)CO/N=C1/C[C@@H](O)[C@@H](O)[C@@H]2[C@@H]3C(=O)N(c4cccc(Oc5ccccc5)c4)C(=O)[C@H]3CC[C@H]12	11%[10 µM]	/	-5%[13.5 µM]	/	-6%[13.1 µM]	/
CC1(C)CC(=O)C(=CN2CCN(C(=O)c3ccco3)CC2)C(=O)C1	-7%	12%	22µM*	-9%	7%	?
CSc1nc2c(c(=O)[nH]1)C(c1ccccc1)C1=C(CC(C)(C)CC1=O)N2 (centres undefined)	8%[10 µM]	8%	?	/	6%	/
O=C(O)C(Cc1ccccc1)N1C(=O)/C(=C/C=C/c2ccco2)SC1=S (centres undefined)	19%[10 µM]	-10%[9.22 µM]	3.2µM*	/	/	/
O=C(Cn1c(C(F)(F)F)nc2ccccc21)N=Nc1c(O)[nH]c2ccc(Br)cc12	-61%	-30%	3%	/	5%	/
Clc1ccccc1/C=N/c1cc(-c2ccccc2)nn1-c1ccccc1	-8%	3%	4%	-11%	-3%	39
COc1cc(/C=C\c2ccc(OC)cc2OC)cc(OC)c1	-36%	/	?	?	?	/
COC(=O)c1ccsc1NC(=O)CN1CCN(Cc2ccc3c(c2)OCO3)CC1	16%	9%	14%	0%	2%	?
O=C(O)[C@@H]1[C@@H]2O[C@H]([C@@H](Br)[C@H]2Br)[C@H]1C(=O)O	-18%[10 µM]	/	-2%[13.5 µM]	-16%	/	/
SMILES	HTT ATP protect	HTT aggregate	ALDH1A1 block	HPGD inh	CBFb RUNX1 block	PNC assembly inh
COc1cc(C2SCCCCCCCCCCSC(c3ccc(O)c(OC)c3)SCCCCCCCCCCS2)ccc1O (centres undefined)	-5%[10 µM]	/	8%[13.5 µM]	-3%	/	/
COCCn1c(=O)c(C)nc2cnc(Oc3ccc(OC)cc3)nc21	18%	/	-12%	/	/	/
Cc1onc(-c2c(Cl)cccc2Cl)c1C(=O)NCCc1ccc(S(N)(=O)=O)cc1	-32%	-6%	3%	32µM*	-16%	7
O=C(NCC(F)(F)F)Nc1cccnc1	-18%[10 µM]	-9%	7%	-19%	5%	-100*
COCCCn1c(=S)[nH]c2sc3c(c2c1=O)CCCS3	-4%[10 µM]	-20%	25µM*	/	2%	/
COC(=O)c1sccc1N/N=C/c1cccc(OC)c1O	0%[10 µM]	6%	3%	-22%	10%	-116*
N#CC(Nc1ccccc1)c1ccccc1OCc1ccccc1 (centres undefined)	-20%	-17%	18µM*	-15%	7%	-6
O=C(Nc1ccc(Cl)cc1)N1CCC(CO)(Cc2ccccc2)CC1	9%[10 µM]	2%[9.22 µM]	13µM*	/	0%	/
CC1(C)S[C@@H]2[C@H](NC(=O)C3(N)CCCCC3)C(=O)N2[C@@H]1C(=O)O	-2%[10 µM]	/	-9%[13.5 µM]	-10%	/	/
CC(C)(C)NC(=O)Cn1c(=O)n(CC(=O)NC(C)(C)C)c2ccccc21	-5%[10 µM]	-2%[9.22 µM]	3%	/	-1%	/
COc1ccccc1-c1nnc(Sc2nc([N+](=O)[O-])nn2C)o1	18µM*	/	4%	-3%	-7%	14
CCn1ccnc1CN(C)Cc1cn(-c2cc(C)ccc2C)nc1-c1ccccc1	-16%[10 µM]	16%[9.22 µM]	28µM*	/	-24%	/
Cc1cc(/C=N/NC(=O)Cn2c3ccccc3c(=O)c3ccccc32)c(C)n1-c1ccc(Cl)cc1	-6%[1.9 µM]	2%	?	?	-5%	-88*
Clc1nc(Cl)nc(-c2cn(-c3ccccc3)c3ccccc23)n1	-8%[10 µM]	-5%[9.22 µM]	/	/	4%	/
COc1ccc(-c2cc(N)n(S(=O)(=O)c3ccc(C)cc3)n2)c(OC)c1	-4%	-9%	?	-15%	-4%	-91*
CCCn1c(=O)c(C(=O)Nc2nnc(C)s2)c(O)c2ccccc21	-9%[10 µM]	/	/	/	/	/
CCOC(=O)c1c(N2C(=O)CC(Sc3ccccc3C(=O)O)C2=O)sc2c1CCCC2 (centres undefined)	-3%[10 µM]	12%[9.22 µM]	4.5µM*	/	-6%	/
COc1ccc(Nc2c([N+](=O)[O-])ccc3c2=NC2(CCCCC2)N=3)cc1	-17%	17%	7.1µM*	/	/	/
COc1ccc(CNC(=O)c2ccc3c(c2)NC(=O)C(C)S3)cc1 (centres undefined)	16%[10 µM]	0%[9.22 µM]	10µM*	/	-5%	/
O=C(CSc1nc2ccccc2c(=O)[nH]1)c1cccs1	2%	-14%	-12%	13µM*	-3%	?
